Results reported in paper PMC4336329 (PLoS ONE, 2015).
Among all 310,000 compounds or so, about 14,000 (4.5%) showed an effect of 50% or more. Effects have a minus sign here. Shown is part of a subset that was picked to be rich in strong results.

The compounds below were run against human ether-à-go-go-related gene (hERG) potassium channel (human, UniProt Q12809) (assay: primary screen, population patch clamp on CHO cells stably expressing hERG; higher = less effect of the substance).
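Also: peak tail current of the secondary pulse compared with the same well before compound.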

Chain of human ether-à-go-go-related gene (hERG) potassium channel (Q12809 whole entry, looked up): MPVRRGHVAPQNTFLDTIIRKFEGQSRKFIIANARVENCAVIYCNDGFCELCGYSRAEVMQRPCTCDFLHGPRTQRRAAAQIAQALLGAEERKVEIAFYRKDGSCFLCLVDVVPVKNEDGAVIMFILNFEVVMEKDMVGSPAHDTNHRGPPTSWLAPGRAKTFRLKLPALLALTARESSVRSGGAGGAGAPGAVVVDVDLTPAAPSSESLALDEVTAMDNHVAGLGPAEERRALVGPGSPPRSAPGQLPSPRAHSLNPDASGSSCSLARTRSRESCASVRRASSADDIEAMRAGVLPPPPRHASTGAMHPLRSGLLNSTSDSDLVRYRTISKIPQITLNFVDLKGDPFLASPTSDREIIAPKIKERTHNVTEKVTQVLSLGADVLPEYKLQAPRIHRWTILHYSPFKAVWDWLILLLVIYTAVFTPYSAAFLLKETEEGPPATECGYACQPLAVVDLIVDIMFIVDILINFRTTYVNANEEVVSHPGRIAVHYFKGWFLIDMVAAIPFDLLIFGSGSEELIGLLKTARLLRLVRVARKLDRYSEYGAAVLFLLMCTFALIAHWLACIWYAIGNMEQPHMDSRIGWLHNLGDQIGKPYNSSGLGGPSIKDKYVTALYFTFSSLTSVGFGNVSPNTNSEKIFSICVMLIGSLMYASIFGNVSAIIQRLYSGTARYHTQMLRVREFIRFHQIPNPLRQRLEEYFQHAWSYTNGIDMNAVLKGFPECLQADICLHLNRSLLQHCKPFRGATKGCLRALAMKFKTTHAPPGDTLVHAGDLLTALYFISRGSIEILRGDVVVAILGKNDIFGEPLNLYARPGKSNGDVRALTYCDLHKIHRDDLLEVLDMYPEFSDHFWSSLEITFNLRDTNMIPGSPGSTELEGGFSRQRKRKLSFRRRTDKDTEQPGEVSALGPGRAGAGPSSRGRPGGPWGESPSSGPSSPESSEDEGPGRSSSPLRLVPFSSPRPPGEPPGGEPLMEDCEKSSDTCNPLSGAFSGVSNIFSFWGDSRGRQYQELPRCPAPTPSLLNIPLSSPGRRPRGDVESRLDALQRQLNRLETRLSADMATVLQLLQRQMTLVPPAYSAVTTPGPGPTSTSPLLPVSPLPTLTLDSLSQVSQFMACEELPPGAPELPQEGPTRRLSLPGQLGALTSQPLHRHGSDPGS

| SMILES | hERG current change (%, negative = inhibition) at 10uM [%] |
| --- | --- |
| O=C(c1ccc2nc[nH]c2c1)N1CCN(S(=O)(=O)c2cccc(F)c2)CC1 | 12 |
| C=CCNC(=O)c1cc(-c2cccnc2)nc2ccccc12 | -34.7 |
| COCCn1c(C)cc(C(=O)CSc2nnc(C3CC3)n2C2CC2)c1C | 5.4 |
| OC(CNCCc1ccc(C(F)(F)F)cc1)COc1ccc2ccccc2c1 (centres unmarked) | -46.5 |
| CN(C)c1ccc(N/C=C/C(=O)c2ccco2)cc1 | 4.67 |
| O=C(c1sccc1Br)N1CCN(Cc2ccc3c(c2)OCO3)CC1 | -11 |
| Cc1ccc(C(C)C)c(OCC(O)CNC2CCCC2)c1.Cl (centres unmarked) | -51.9 |
| O=C(c1ccco1)N1CCN(C(=S)NCc2ccc(F)cc2)CC1 | -53.1 |
| CCCN1CCN(CCCNC(=O)Cn2nc(-c3ccccc3)ccc2=O)CC1 | -22.2 |
| Cc1ccc2cc3c(NS(=O)(=O)c4cccc5nonc45)nn(CC(C)C)c3nc2c1 | 9.9 |
| CCCNC(=S)Nc1ccc(Nc2ccccc2)cc1 | -15 |
| COc1ccccc1N(CC(=O)NC1CCCC1)C(=O)CCC(=O)Nc1ccccn1 | 6.68 |
| C=CCNC(=O)C1(c2ccccc2)CC1(Cl)Cl (centres unmarked) | -5.1 |
| C/C(N)=C(/C#N)C(=O)COC(=O)[C@@H](NC(=O)c1ccccc1Cl)C(C)C | 4.16 |
| Cc1ccc(-c2noc(CCC(=O)Nc3ccccc3N3CCN(C)CC3)n2)cc1 | -33.7 |
| CC(=O)N1CCC2(CC1)C/C(=N\NC(=S)Nc1ccc(C)cc1)c1cc(O)ccc1O2 | -70.8 |
| CN1C[C@@H]2C[C@@H](c3cccn3-c3ccccn3)N3CCC[C@@]23C1=O | -43.6 |
| O=C(CCl)N(Cc1cc(=O)[nH]c2ccccc12)c1ccccc1 | 0.288 |
| O=C(CCC1CCCN(Cc2cccc3c2OCO3)C1)NCc1ccc(F)c(F)c1 (centres unmarked) | -74.4 |
| O=S(=O)(Nc1ccc(F)cc1)N1CCCCCC1 | -15.6 |
| Cc1cccc(C)c1NC(=O)C1(N(Cc2ccco2)C(=O)c2ccccn2)CCCC1 | 5.95 |
| CCOc1ccc(NC(=O)NCC2CCN(Cc3ccc(F)cc3)CC2)cc1 | -76.4 |

| SMILES | hERG current change (%, negative = inhibition) at 10uM [%] |
| --- | --- |
| CCOC(=O)c1cnc2ccc(OCC)cc2c1N1CCN(C)CC1.Cl | -47.8 |
| CCCCCn1c(CN2CCN(C(=O)c3ccco3)CC2)nc2c1c(=O)n(C)c(=O)n2C | -60.5 |
| Cc1ccc(OCc2nc(-c3ccccn3)n[nH]2)cc1 | -15.7 |
| CCCn1c(SCC(=O)Nc2cccc(C(=O)OCC)c2)nnc1-c1ccoc1C | -2.61 |
| Cc1cc2cc(CN(Cc3ccco3)C(=O)NCc3ccccc3)c(=O)[nH]c2cc1C | -6.54 |
| COc1ccc(-c2cn(Cc3cccc(OC)c3)nn2)cc1 | -0.524 |
| CCCCN(C)C(=O)c1nc2ccccn2c1CN1CCSCC1 | 6.32 |
| CC(=O)Nc1ccc(S(=O)(=O)N(C)c2ccccc2)cc1 | 0.318 |
| CSc1scc2c1-c1nc(SCC(=O)C(C)(C)C)ncc1CC2 | 11 |
| COc1ccc(OCc2n(CC(=O)OC3CC(C)CCC3C(C)C)c3ccccc3[n+]2C)cc1.[Cl-] (centres unmarked) | -76.4 |
| COCCNC(=O)c1cccc(OC2CCN(Cc3ccc(F)c(OC)c3)CC2)c1 | -16.2 |
| Cc1ccc(CN2CCN(C(=O)CCN3C(=O)c4ccccc4C3=O)CC2)cc1 | -55.4 |
| COc1ccccc1CNC(=O)c1cccc(S(=O)(=O)N(C)c2ccccc2)c1 | -23.5 |
| O=C(NCc1ccc(Cl)cc1)C1=Cc2cc(Cl)ccc2OC1 | -10.2 |
| O=C(CN1CCN(Cc2cccc(F)c2)CC1)Nc1ccccc1F | -55.9 |
| COc1ccccc1NC(=O)C(=O)NCC(c1ccco1)N1CCc2ccccc21 (centres unmarked) | -1.64 |
| CC1CCN(C2(O)C(=O)Nc3ccc(Br)cc32)CC1 (centres unmarked) | 19.4 |
| C=C1CC[C@@]2(O)[C@H]3Cc4ccc(O)c5c4[C@@]2(CCN3CC2CC2)[C@H]1O5 | -2.73 |
| COc1ccc(NC(=O)C2=CC(c3ccco3)=NS(=O)(=O)N2C)cc1 | 0.0772 |
| Cc1ccccc1S(=O)(=O)Cc1ccc(C(=O)NCCN2CCN(Cc3ccccc3)CC2)o1 | -61.9 |
| Cc1cc(C)cc(C(=O)N2CCN(Cc3ccc4c(c3)OCO4)CC2)c1 | -20.1 |
| BrC(=C\c1ccccc1)/C=N/N1CCN(Cc2ccccc2)CC1 | 4.34 |

| SMILES | hERG current change (%, negative = inhibition) at 10uM [%] |
| --- | --- |
| O=S(=O)(c1ccc(F)cc1)N1CCCC(c2nc(-c3ccc(F)cc3)no2)C1 (centres unmarked) | -13.9 |
| COCCNC(=O)Cn1cc2c(n1)CCC(C)C2 (centres unmarked) | 21.2 |
| CC(=O)c1c(C)n(CCCOC(C)C)c2ccc(O)cc12 | -30.4 |
| Cc1cccc(NC(=O)CSc2nnnn2-c2cccnc2)c1 | -6.57 |
| Cc1cc(C)cc(N2CCCC2=O)c1 | 16.3 |
| CC1(C)Cc2c(C#N)c(N3CCN(C(=O)c4ccco4)CC3)nc(Cc3ccccc3)c2CO1 | -25.3 |
| O=C(NCC1OCCc2ccccc21)c1ccc(NC(=O)c2cccc(Br)c2)cc1 (centres unmarked) | 2.42 |
| CCN1CCN(c2ccc(NC(=O)c3cccnc3)cc2Cl)CC1 | -16.8 |
| CN1CCN(c2cc(-c3ccccc3)nc3cc(-c4ccc(F)cc4)nn23)CC1 | -14.5 |
| N#C/C=C(/N)c1ccc(Br)cc1 | 7.26 |
| COc1ccc(S(=O)(=O)n2nc(OC(=O)c3cccs3)cc2N)cc1 | -3.07 |
| O=C(NC1CCN(Cc2ccc(Cl)cc2Cl)CC1)c1ccccc1 | -53.9 |
| COc1ccc(C2C(C#N)=C(N)OC3=C2C(=O)CC(C)(C)C3)cc1Cn1nc(C)c([N+](=O)[O-])c1C (centres unmarked) | -50.6 |
| CN(C)CCn1c2c(c(SCC(=O)Nc3ccccc3)nc1=O)CCCC2 | -26.7 |
| COc1ccc(Nc2cc(Nc3ccccc3)ncn2)cc1 | 11.5 |
| COc1cccc(NC(C)=[N+](C)CCNS(=O)(=O)c2ccc(Cl)cc2)c1.[I-] | -64.4 |
| Cc1cccnc1NC(=O)c1ccc(Cl)c(S(=O)(=O)N2CCCC2)c1 | -9.58 |
| CCOC(=O)N1CCC(N2C(=O)c3ccccc3C2Nc2ccc(S(=O)(=O)N3CCOCC3)cc2)CC1 (centres unmarked) | -16.7 |
| CCNC(=O)CC1C(=O)N(c2cccc(OC)c2)C(=O)N1CCOC (centres unmarked) | 8.39 |
| COc1cc(Cl)c(C)cc1NC(=O)CSc1nnc(-c2cccnc2)n1Cc1ccco1 | -56.9 |
| CCOC(=O)[C@H]1CCC[C@@H](NS(=O)(=O)c2ccc(NC(C)=O)cc2)C1 | 14.1 |
| CC1CCCCN1C(=O)CSc1nnc(-c2ccco2)n1C (centres unmarked) | 4.88 |

| SMILES | hERG current change (%, negative = inhibition) at 10uM [%] |
| --- | --- |
| Cc1ccc(NC(=O)C[n+]2cc(-c3ccccc3)n3c2CCC3)cc1.[Cl-] | -15.2 |
| Cc1ccc(C(=O)COC(=O)c2cc(Cl)ccc2O)cc1[N+](=O)[O-] | 10.4 |
| CC(C)CNC(=S)NC1CC2CCCC(C1)N2Cc1cccs1 (centres unmarked) | -34.8 |
| COc1ccc(C(=O)C2CCCN(C3Cc4ccccc4C3)C2)cc1OC (centres unmarked) | -76.6 |
| CCOC(=O)c1ccc2ncc(C(=O)OCC)c(NCCN3CCOCC3)c2c1 | -48.5 |
| C=C1C(=O)[C@@]23[C@H](O)C[C@@H]4C(C)(C)CC[C@H](O)[C@]4(C)[C@@H]2C[C@H](O)[C@@H]1[C@H]3O | -0.141 |
| COCCNC(=O)CN(C(=O)CCC(=O)Nc1ccccn1)c1ccc(F)c(Cl)c1 | 4.59 |
| COC(=O)c1nnn(-c2nonc2N)c1CN1CCc2ccccc21 | 4.57 |
| CN1CCN(CCCNC(=O)CCc2nnc3n(Cc4ccccc4Cl)c(=O)c4ccccc4n23)CC1 | 5.29 |
| CCOC(=O)N1CCN(c2ccc(C(F)(F)F)cn2)CC1 | -4.3 |
| CCOC(=O)c1c(NC(=O)CSc2nnc(-c3cccnc3)n2Cc2ccco2)sc(C)c1C | -24.7 |
| CC1(C)C(C#N)=C(N)Oc2c1c(=O)oc1ccccc21 | 0.829 |
| COc1ccc(OC)c(NC(=O)Cn2c(CCC(=O)O)ccc2-c2ccccc2)c1 | -5.33 |
| O=C(OCc1cccc([N+](=O)[O-])c1)c1ccc[nH]c1=O | 17.2 |
| O=C(O)C(=O)O.O=[N+]([O-])c1ccc(OCCN2CCNCC2)cc1 | -76 |
| CC1CCCN(S(=O)(=O)c2ccc(CN3C(=O)c4cccnc4C3=O)cc2)C1 (centres unmarked) | -58 |
| C=CCSc1nsc(NC(=O)Nc2ccc(F)cc2)n1 | 22.1 |
| CCN(Cc1ccccc1)S(=O)(=O)c1cc(C(=O)OC)n(C)c1 | -32.9 |
| CN(CC(=O)Nc1ccccc1C(F)(F)F)C(=O)c1cc2c(s1)CCCCC2 | -29.2 |
| COc1ccc(CCN2CCCC(CN(C)Cc3cc(Cl)c(O)c(OC)c3)C2)cc1 (centres unmarked) | -65.7 |
